Laboratory results as given in publication PMC4552634, “A New Set of Chemical Starting Points with Plasmodium falciparum Transmission-Blocking Potential for Antimalarial Drug Discovery” (PLoS ONE, 2015).
Hit rate of the full screen: of about 13,000 compounds, about 3,200 (25%) showed an effect of 50% or more. Some of the results follow.

System: P. falciparum stage V gametocytes
Parameters: BacTiter-Glo ATP luminescence viability of purified stage V gametocytes in 384-well plates, per cent inhibition versus DMSO
Settings: 48 h, 5 µM; inhibitor

Compound | % Inhibition
CN(CCc1ccccn1)Cc1ccc(-c2ccc(-c3nc4ccccc4[nH]3)s2)cc1 [TCMDC-136766] | 58.81%
CCn1ncc(Cl)c1CN(C)S(=O)(=O)c1ccc2ccccc2c1 [TCMDC-124904] | 17.76%
Cc1cnc(Nc2ccccc2)nc1NCCC(=O)Nc1ccccc1 [TCMDC-134914] | 19.34%
COc1ccc2c(c1)CCCC2NCCCCNC(=O)c1ccc(NC(=O)c2ccc(Cl)cc2)cc1 (stereo not shown) [TCMDC-138690] | 6.749%
CC1CN(c2nc(NCCc3ccc(O)cc3)nc(NCc3ccccc3-c3ccc(C(F)(F)F)cc3)n2)CC(C)N1 (stereo not shown) [TCMDC-138324] | 26.39%
Cc1ccc(Cn2cnc(N3CC(C)NC(C)C3)cc2=O)cc1NC(=O)Nc1ccc(-c2ccccc2)cc1 (stereo not drawn) [TCMDC-133371] | 24.76%
Nc1nc(N)c2c(ccn2Cc2cc3c(cc2Cl)OCO3)n1 [TCMDC-137328] | -14.37%
CCC(C)NCCC(c1ccccc1)c1ccccc1O (stereo not shown) [TCMDC-125727] | 32.82%
O=C(NC1CC1)c1ccc(N2CCCC(COc3ccccc3F)C2)nc1 (stereo not shown) [TCMDC-134034] | 24.35%
Oc1ccc(CCNCCCCCCNCCc2ccc(Br)cc2)cc1O [TCMDC-131263] | 95.59%
CN1CCN(c2ccnc3ccc(NC(=O)Nc4ccccc4Br)cc23)CC1 [TCMDC-139342] | 15.44%
COc1cc2c(cc1OCCN1CCC(N3CCCC3)CC1)N(C(=O)/C=C/c1ccccc1Cl)CC2 [TCMDC-140968] | 80.73%
CC(C)C[C@@H]1C(=O)N[C@H](C2Cc3ccccc3C2)C(=O)N1[C@@H](C(=O)O)c1ccc(F)cc1F [TCMDC-138777] | -24.68%
CC(C)(C)N1CCC(N(Cc2ccc(-c3ccc(C(F)(F)F)cc3)cc2)C(=O)Cn2c(CCc3cccc(F)c3F)nc(=O)c3cccnc32)CC1 [TCMDC-136050] | 107.4%
CCCCCCCCc1c(C)[nH]c(C)c(C#N)c1=O [TCMDC-137431] | 44.76%
Cc1cc([N+](=O)[O-])ccc1NC(=O)Nc1cccc(C(F)(F)F)c1 [TCMDC-124561] | -49.1%
COc1nc2c(N3CCN(CCNCc4ccc5c(n4)NC(=O)CS5)CC3)ccnc2cc1F [TCMDC-135193] | -2.167%
CC(Sc1n[nH]c(-c2ccccc2Br)n1)C(=O)Nc1ccc(F)cc1 (stereo not shown) [TCMDC-125115] | -62.46%
NCCNS(=O)(=O)c1ccc(-c2ccnc3[nH]c(-c4ccncc4)cc23)cc1 [TCMDC-133364] | 20.68%
CC(C)(C)N1CCC(N(Cc2ccc(-c3ccc(C(F)(F)F)cc3)cc2)C(=O)Cn2c(CCc3cccc(F)c3F)cc(=O)c3cccnc32)CC1 [TCMDC-136011] | 120.6%
O=C(/C=C/c1ccc(Cl)c(Cl)c1)Nc1cccc(CN2CCC(c3c[nH]c4ccc(O)cc34)CC2)c1 [TCMDC-139634] | -96.41%
O=C(Nc1ccc(Oc2ccccc2)cc1)N[C@@H](Cc1ccc(O)cc1)C(=O)NC1CCN(Cc2ccc(O)c([N+](=O)[O-])c2)C1 (stereo partly shown) [TCMDC-140421] | 0.03751%

Compound | % Inhibition
CC1CCc2sc(-c3nnc(SC(C)C(=O)NC4CC4)o3)cc2C1 (stereo not shown) [TCMDC-124866] | 6.4%
O=C(c1cc(C(F)(F)F)cc(C(F)(F)F)c1)N1CCC(CCN2CCC3(CC2)C(=O)NCN3c2ccccc2)CC1Cc1ccc(Cl)c(Cl)c1 (stereo not shown) [TCMDC-141945] | -34.22%
O=C(C=Cc1ccc(Cl)c(Cl)c1)NCCCCCN1CCC(CCNC(=O)c2sc3ccccc3c2Cl)CC1 [TCMDC-139567] | 38.26%
CCNc1cc(C(=O)N[C@@H](Cc2ccccc2)[C@H](O)CNC2(Cc3cccc(Cl)c3)CCC2)cc(N2CCCCS2(=O)=O)c1 [TCMDC-135383] | 17.64%
COc1ccc(C)c(Nc2ccnc(Nc3cccc(-c4nc5ccccc5[nH]4)c3)n2)c1 [TCMDC-138696] | 21%
CCOc1cc(C(=O)NCc2cc(Cl)cc(Cl)c2)ccc1-c1nc2ccc(Cl)cc2[nH]1 [TCMDC-140904] | -8.665%
CCSc1ccccc1CON1C(N)=NC(N)=NC1(C)C [TCMDC-131324] | 26.32%
Cc1cc(Nc2ccccc2)nc(Nc2ccccc2)n1 [TCMDC-124214] | 11.37%
O=C(NCCCCN1CCC(c2ccc3ccccc3c2)CC1)c1ccc(NC(=O)c2ccc(Cl)cc2)cc1 [TCMDC-138378] | -9.216%
Cn1c2ccccc2c2c3ccccc3c(CNC(CO)(CO)CO)cc21 [TCMDC-137747] | 1.595%
O=C(Nc1ccc(-c2csc3nccn23)cc1)c1ccc(Cl)cc1 [TCMDC-137159] | 11.24%
Cc1nn(-c2ccccc2)nc1C(=O)N(Cc1ccc(-c2ccc(CNCCc3ccc(S(C)(=O)=O)cc3)cn2)cc1)C1CC1 [TCMDC-141523] | 39.99%
c1cncc(-c2cccc(CNc3nccc(Nc4ccc(OCCN5CCOCC5)cc4)n3)c2)c1 [TCMDC-134667] | 2.743%
O=C(COc1ccccc1)N(Cc1ccc(-c2ccc(CNC3Cc4ccccc4C3)cc2)cc1)C1CCNCC1 [TCMDC-141450] | 110%
COc1ccc(NC(=O)c2ccc(-c3nc(-c4ccc(Cl)cc4)cs3)cc2)cc1N1CCN(C)CC1 [TCMDC-138685] | 18.54%
O=C(NC1CCC(CN2CCC(c3c[nH]c4ccccc34)CC2)CC1)NC12CC3CC(CC(C3)C1)C2 (stereo not shown) [TCMDC-140204] | 96.25%
CCN(CCCNc1nc(=S)[nH]c2cc(OC)c(OC)cc12)c1ccccc1 [TCMDC-124446] | 83.33%
CCCNC(=O)C1CCN(C(c2ccccc2)c2ccc(Cl)c(Cl)c2)CC1 (stereo not shown) [TCMDC-135517] | -34.35%
COc1ccc2nccc([C@@H](O)CN3CCC(NC(=O)C(=Cc4ccc(C#N)cc4)c4ccc(-c5ccccc5)cc4)CC3)c2c1 [TCMDC-141112] | -10.17%
O=C(Nc1ccc2c(c1)CCN2C1CCN(Cc2csc3ccccc23)C1)c1ccco1 (stereo not drawn) [TCMDC-135069] | 39.32%
CCCc1cc(Cc2cnc(N)nc2N)cc(CCC)c1OC [TCMDC-137694] | -10.37%
